Only some compounds are listed: those with a hit (about 9.3% of all), similar ones and a draw of the others.
FLuc modulator: inhibits or activates purified firefly luciferase, miR-21 counter-screen; purified FLuc, Km substrates, luminescence inhibition; P08659; AID 588342; Potency, µM (doses to about 57.5 µM), hits mostly inhibitors; hit rate 6.9% among 360,000; further: nearly all actives have a fitted effect of over 55% in size
Target sequence (P08659 whole entry, looked up): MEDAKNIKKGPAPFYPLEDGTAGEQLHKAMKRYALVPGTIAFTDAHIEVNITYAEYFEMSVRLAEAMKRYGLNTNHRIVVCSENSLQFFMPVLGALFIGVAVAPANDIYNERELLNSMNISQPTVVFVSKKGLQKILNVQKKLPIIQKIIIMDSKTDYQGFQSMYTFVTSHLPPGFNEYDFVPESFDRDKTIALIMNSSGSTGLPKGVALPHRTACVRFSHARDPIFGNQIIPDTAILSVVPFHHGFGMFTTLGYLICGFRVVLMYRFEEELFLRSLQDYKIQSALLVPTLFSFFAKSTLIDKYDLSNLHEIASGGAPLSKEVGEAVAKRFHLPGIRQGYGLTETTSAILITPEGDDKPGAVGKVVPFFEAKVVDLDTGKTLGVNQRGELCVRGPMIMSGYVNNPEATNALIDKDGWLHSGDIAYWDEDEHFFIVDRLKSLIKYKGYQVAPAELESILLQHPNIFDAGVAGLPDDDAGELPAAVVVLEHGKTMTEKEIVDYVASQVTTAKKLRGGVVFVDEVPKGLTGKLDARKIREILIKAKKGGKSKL
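Purified P. pyralis luciferase (10nM final) with 10uM D-luciferin and 10uM ATP (Km levels) in 50mM Tris acetate pH 7.5, 10mM Mg acetate, 0.01% Tween-20, 0.05% BSA; qHTS 6-point titration, ~60 µM downward; luminescence read.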
SMN2 splice enh: enhancers of SMN2 splice variant expression; HEK293 SMN2-luciferase splicing reporter, luminescence, 30-36 h; Potency, µM (highest dose often 46.1 µM), usual class: activators; hit rate 2.8% among 210,000; AID 1458; further: nearly all actives have a fitted effect of over 55% in size
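HEK293 cells carry an SMN2 […]–luciferase reporter in which exon 7 inclusion puts luciferase in frame. Cells were plated 10-12 h before compound addition, then incubated 30-36 h at 37C. ONE-Glo luminescence was read; sodium butyrate at 4.5 mM final served as control.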
ELG1 DNA repair: blocks ELG1-dependent DNA repair in HEK293T cells | HEK293T ELG1-luciferase reporter, luminescence, 16 h; DNA damage induced by 5-fluorouridine | hit rate 2.3% among 330,000 | Potency, µM (highest dose often 46.1 µM), usual class: inhibitors; further: nearly all actives have a fitted effect of over 55% in size
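Quantitative HTS, concentration-response format. 2,000 cells/well co-treated with 5-fluorouridine and compound, 16 hr in 5% CO2 at 37 °C; ONE-Glo luminescence read after 30 min.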
ELG1 genotoxic: genotoxicity induction in ELG1-luciferase HEK293T cells; HEK293T ELG1-luciferase reporter, luminescence, 16 h; Potency, µM (titrated, usually from 46 µM), hits mostly activators; hit rate 1.3% among 330,000; further: nearly all actives have a fitted effect of over 60% in size
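HEK293T cells expressing luciferase-tagged ELG1 were treated with compound or DMSO for 16 hr at 37°C. Luciferase activity was then read after 30 min with ONE-Glo at room temperature; rising signal flags genetic stress.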
Rab9 prom act: activators of Rab9 promoter | AID 485297 | Huh7 Rab9 promoter-luciferase reporter, luminescence, 24 h | Potency, µM (titrated, usually from 9.22 µM), actives largely listed as activators | hit rate 2.8% among 320,000; further: nearly all actives have a fitted effect of over 60% in size
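Stable Rab9-luc Huh7, 1500 cells/well, 2 h settle; cmpd in DMSO, 24 h, 37 °C/5% CO2; luciferase reagent 10 min RT; luminescence.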
NPC1 promoter act: activates the NPC1 promoter | hit rate 2.4% among 320,000 | Huh7 NPC1 promoter luciferase reporter, 24 h | Potency, µM (titrated, usually from 9.22 µM), hits mostly activators; further: nearly all actives have a fitted effect of over 60% in size
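Huh7 reporter cells (NPC1 promoter driving luciferase) are dosed with compound for 24 h at 37 °C, 5% CO2; luciferase detection reagent is then added and luminescence measured after 10 min at ambient temperature.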
ELG1 FLuc counter: luciferase inhibition in cell-free luciferin readout for ELG1 hits; Potency, µM (doses to about 46.1 µM), most hits filed as inhibitors; cell-free firefly luciferase luminescence counter-screen, ViewLux; shares compounds with ELG1 DNA repair; hit rate 3% among 350
ELG1 Luc conf: human ELG1 repair inhibition, luciferase-tagged ELG1 confirmation; shares compounds with ELG1 DNA repair; hit rate 68% among 670; HEK293T ELG1-luciferase levels, luminescence; cells co-treated with 5-fluorouridine; AID 624248; Potency, µM (titrated, usually from 46.1 µM), most hits filed as inhibitors; further: nearly all actives have a fitted effect of over 55% in size
ELG1-Luc MMS: confirmation of human ELG1 repair inhibitors, MMS stimulated; hit rate 53% among 670; AID 624249; HEK293T luciferase-tagged ELG1 level, MMS stimulated; Potency, µM (titrated, usually from 46.1 µM), most hits filed as inhibitors; shares compounds with ELG1 DNA repair; further: nearly all actives have a fitted effect of over 60% in size
ELG1 5FU viab: confirmation of ELG1 repair inhibitors: viability with 5FU; shares compounds with ELG1 DNA repair; cell viability with 5-FU, ELG1-dependent repair; Potency, µM (top dose mostly 46.1 µM), most hits filed as cytotoxic; 670 tested, under 10 active;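 further: ELG1-luc HEK293T cells cotreated with 5-fluorouridine at 10 µM final; viability measured 16 h after compound addition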
ELG1 MMS cell: confirmation of ELG1 repair inhibitors: viability with MMS. Cell viability with MMS, ELG1-dependent DNA repair. Potency, µM (titrated, usually from 46.1 µM), most hits filed as cytotoxic. hit rate 33% among 670. shares compounds with ELG1 DNA repair;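 further: ELG1-luc HEK293T cells co-treated with 10 µM MMS; viability read 16 h after compound addition; nearly all actives have a fitted effect of over 60% in size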
ELG1 unstim viab: unstimulated viability counter-screen for ELG1 repair hits; shares compounds with ELG1 DNA repair; cell viability counter-screen, unstimulated, luminescence; Potency, µM (top dose mostly 45.9 µM), usual class: cytotoxic; hit rate 8% among 900;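 further: compound exposure lasted 16 hours before reading; nearly all actives have a fitted effect of over 55% in size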
FLuc biochem: counter-screen for ELG1 repair inhibitors: firefly luciferase inhibition; purified firefly luciferase, luminescence counter-screen; shares compounds with ELG1 DNA repair; hit rate 10% among 350; AID 624253; Potency, µM (series often up to 57.5 µM), hits mostly inhibitors
Each line names hits and unclear results; the compound was inactive in the other large screens (follow-up assays come after a bar, where shown). The call rests on the fitted dose curve; in most records, active means well fitted curve in the direction sought with a large enough effect; inconclusive means small, poorly fitted or top-dose-only effect, or another doubt; inactive means no such curve, though single readings can be large; an effect the other way counts as inactive or inconclusive.

Clc1cccc(C[n+]2cc(-c3ccccc3)n3c2CCC3)c1	none
Cc1c(C(C)C)c(=O)n(-c2ccc(S(=O)(=O)NCc3ccccc3)cc2)n1C	ELG1 DNA repair 1.5µM (no result: SMN2 splice enh) | ELG1 Luc conf inconclusive | ELG1-Luc MMS 1.3µM | ELG1 5FU viab inactive | ELG1 MMS cell 1.3µM | ELG1 unstim viab inconclusive
COc1ccc(-n2c(C)c([N+](=O)[O-])c3ccc(O)c(CN(C)C)c32)cc1	ELG1 DNA repair 0.92µM | ELG1 FLuc counter inconclusive | ELG1 Luc conf 1.41µM | ELG1-Luc MMS 2.5µM | ELG1 5FU viab inactive | ELG1 MMS cell inactive | ELG1 unstim viab inconclusive | FLuc biochem inactive
Cc1sc2ncnc(NC3CCN(Cc4ccccc4)CC3)c2c1C	ELG1 DNA repair 2.1µM | ELG1 Luc conf inconclusive | ELG1-Luc MMS 1.3µM | ELG1 5FU viab inactive | ELG1 MMS cell 1.6µM | ELG1 unstim viab inconclusive
Cc1ccc(NC(=O)CNC(=O)c2ccc(C)s2)nc1	ELG1 genotoxic inconclusive (no result: SMN2 splice enh)
CNC(=O)c1c(NC(=O)c2ccco2)sc2c1CCC2	FLuc modulator inconclusive, Rab9 prom act inconclusive (no result: SMN2 splice enh)
N=C(c1ccc([N+](=O)[O-])cc1)N1CCCCC1	none
CN1CCN(C(=O)CSc2nnc(COc3ccccc3)o2)CC1	none (no result: SMN2 splice enh)
CCOC(=O)c1c(C)[nH]c(C(=O)Nc2cc(OCC)c(N3CCOCC3)cc2OCC)c1C	ELG1 DNA repair 4.61µM (no result: SMN2 splice enh) | ELG1 Luc conf 5.6µM | ELG1-Luc MMS inactive | ELG1 5FU viab inconclusive | ELG1 MMS cell inactive | ELG1 unstim viab inactive
O=C(NC(=S)Nc1ccccc1)c1cc(-c2ccccc2)nc2ccccc12	none
CCN(CC)S(=O)(=O)c1ccc(N2CCOCC2)c(NC(=O)c2[nH]c(C)c(C(C)=O)c2C)c1	ELG1 DNA repair inconclusive, ELG1 genotoxic 10.3µM (no result: FLuc modulator, SMN2 splice enh, Rab9 prom act, NPC1 promoter act) | ELG1 unstim viab inactive
CCOC(=O)C1C(C(=O)OC)=C(c2ccc(OC)cc2)c2ccc(OC)cc2N1S(=O)(=O)C(F)(F)F (stereo unspecified)	ELG1 DNA repair 4.11µM (no result: FLuc modulator, SMN2 splice enh, Rab9 prom act, NPC1 promoter act) | ELG1 Luc conf 5.6µM | ELG1-Luc MMS inconclusive | ELG1 5FU viab inconclusive | ELG1 MMS cell inactive | ELG1 unstim viab inactive
Cc1c(C(C)C)c(=O)n(-c2ccc(S(=O)(=O)NC3CCCCC3)cc2)n1C	ELG1 DNA repair 2.1µM (no result: SMN2 splice enh) | ELG1 Luc conf inconclusive | ELG1-Luc MMS 2.2µM | ELG1 5FU viab inactive | ELG1 MMS cell 2.5µM | ELG1 unstim viab inconclusive
CN(CC(=O)N1CCN(c2ccccc2F)CC1)S(=O)(=O)c1cnc[nH]1	none
COc1cccc(/C=N/NC(=O)c2[nH]nc3c2CCc2ccccc2-3)c1	FLuc modulator inconclusive, ELG1 DNA repair inconclusive (no result: SMN2 splice enh)
CC(=O)c1cnc2c(-c3ccccc3)cnn2c1C	FLuc modulator inconclusive, ELG1 DNA repair inconclusive, ELG1 genotoxic inconclusive

Bioassay records as filed in PubChem BioAssay.
